Test results: PubChem BioAssay AID602229 (The Scripps Research Institute Molecular Screening Center, 2012)
Screen size: about 360,000 compounds; about 1,300 (0.36%) were called active. The list comes from a sample in which actives are over-represented; it also holds similar structures and randomly drawn compounds. Values without a mark were called inactive.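 The calls were made as follows: active = inhibition above the mean of all tested compounds plus 3 SD (cut at about 70% in these data); inactive = the rest.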

Target: Photoreceptor-specific nuclear receptor (Homo sapiens) (UniProt Q9Y5X4)
Sequence (Q9Y5X4 whole entry, looked up, the tested form may be a part): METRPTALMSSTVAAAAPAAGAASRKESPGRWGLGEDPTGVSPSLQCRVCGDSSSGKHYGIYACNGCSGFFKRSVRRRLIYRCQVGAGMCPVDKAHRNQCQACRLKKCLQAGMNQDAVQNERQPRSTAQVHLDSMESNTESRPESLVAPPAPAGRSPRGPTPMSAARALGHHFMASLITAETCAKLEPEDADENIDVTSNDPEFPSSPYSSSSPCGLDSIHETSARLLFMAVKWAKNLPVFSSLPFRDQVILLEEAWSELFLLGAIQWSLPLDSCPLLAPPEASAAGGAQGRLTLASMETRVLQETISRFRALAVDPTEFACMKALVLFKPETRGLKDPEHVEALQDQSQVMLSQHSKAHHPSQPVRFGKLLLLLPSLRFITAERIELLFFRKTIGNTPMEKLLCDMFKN
Test: NR2E3 agonists in two-hybrid cells, primary screen, cell-based, luminescence, CHO-S, Gal4-NCOR/VP16-NR2E3 (AID 602229);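 also: 0% = DMSO with NR2E3 transfected cells and 100% = cells lacking NR2E3 construct; higher means lower luciferase signal from less NR2E3 corepressor binding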
Settings: luciferase, at 3.98 µM, active compounds read high

Row | Structure (SMILES) | inhibition of corepressor binding
1 | Cc1oc2c(F)c(F)c(F)c(F)c2c1S(=O)(=O)Nc1cccc(C(F)(F)F)c1 | 110% (active)
2 | O=C(Nn1cnnc1)c1cc(Cl)ccc1Cl | -4.56%
3 | O=C(CCc1nnc2ccc(NCCCN3CCCC3=O)nn12)NCc1ccccc1Cl | 8.39%
4 | O=C(CCc1ccc(S(=O)(=O)NC2CCCCC2)cc1)NCc1ccccc1 | 9.81%
5 | COc1cc(C(=O)NCc2ccc(-n3cccc3)cc2)cc(OC)c1OC | 11.4%
6 | COc1ccc(CNC(=O)COC(=O)c2sccc2C)cc1OC | -4.67%
7 | CSc1ncccc1C(=O)Nc1nc2ccc(F)cc2s1 | 47.5%
8 | O=C(C1CCCO1)N(Cc1ccccc1)c1ccccc1 (stereo unspecified) | -3.43%
9 | COc1cc(C(=O)NCc2nnc(SCC(=O)Nc3nc4ccc(C)cc4s3)o2)cc(OC)c1OC | -10.1%
10 | CCCn1nnnc1NCc1ccc(CC)cc1 | 8.66%
11 | OCCCNc1nccc(-c2cc(Nc3cccc(Cl)c3)ncn2)n1 | 101% (active)
12 | COc1ccccc1-c1nn(Cc2ccccc2)cc1C(=O)N1CCN(c2ncccn2)CC1 | -28.8%
13 | CCCCN1C(=O)CC(N2CCOCC2)C1=O (stereo unspecified) | -4.28%
14 | Cc1cc(C(=O)NC2CC(C)(C)Cc3c2cnn3-c2ccccc2)n[nH]1 (stereo unspecified) | -26.5%
15 | Cc1ccc(F)cc1NC(=O)Cc1nn(C)c(=O)c2ccccc12 | 96.1% (active)
16 | COc1ccc(S(=O)(=O)NCCCCOc2ccc(Cl)cc2)cc1 | 96.7% (active)
17 | CC(=O)N1CCN(C(=O)c2cccc(S(=O)(=O)Nc3ccc(C)cc3)c2)CC1 | -16.4%
18 | CC[C@]1(c2ccccc2OC)C(=O)N(C(=O)OC)N1C(=O)OC | 14.9%
19 | O=C(CCc1nnc(CCCCc2ccccc2)o1)NC(c1cccnc1)C(F)(F)F (stereo unspecified) | -10.3%
20 | NC(=O)C1CCN(CC(O)CSc2ccc(F)cc2)CC1 (stereo unspecified) | -11.6%
21 | Cc1cc(C)nc(NC(=O)Nc2ccccc2C(F)(F)F)n1 | -48.1%
22 | Cc1ccc(C(=O)OC2=CC(=O)CC(C)(C)C2)cc1 | -13.1%
23 | CCOC(=O)N1CCN(C(=O)C2CCCN(c3ncnc4c3sc3cccc(F)c34)C2)CC1 (stereo unspecified) | -2.23%

Row | Structure (SMILES) | inhibition of corepressor binding
24 | CC1CC1C(=O)OCC(=O)c1c(N)n(C)c(=O)n(C)c1=O (stereo unspecified) | 4.9%
25 | O=C(CN(CC1CCCO1)C(=O)CNS(=O)(=O)c1ccccc1)NCc1ccccc1 (stereo unspecified) | -7.79%
26 | O=C(CC(O)(C(F)(F)F)C(F)(F)F)Nc1ccc(Cl)c(Cl)c1 | 107% (active)
27 | COc1cccc(N2CCN(C(=O)C3CCCN(S(=O)(=O)c4cnc[nH]4)C3)CC2)c1 (stereo unspecified) | -11%
28 | COc1ccc(OC)c(Nc2nc3ccccc3n3cnnc23)c1 | 19.4%
29 | Cc1ccc(NS(=O)(=O)c2ccc(-c3coc(C)n3)cc2)c(C)c1 | 73.5% (active)
30 | N#CCCN(C(=O)Nc1ccc(Cl)c(Cl)c1)C1CCCCC1 | -1.19%
31 | Cc1nc(CNS(=O)(=O)c2ccc(Oc3ccccc3)cc2)cs1 | 92.4% (active)
32 | O=C(CN1C(=O)CCS(=O)(=O)c2ccccc21)NCc1ccc(F)cc1 | -8.57%
33 | N#C[C@]1(S(=O)(=O)c2ccccc2)C[C@@H]2ON=C(c3cccc(Br)c3)[C@@H]2C1 | 77.6% (active)
34 | Cc1ccnc(NC(=O)C2CCN(S(=O)(=O)c3c(C)c(C)cc(C)c3C)CC2)c1 | 80.9% (active)
35 | O=C(c1cc(COc2c(F)cccc2F)on1)N1CCSCC1 | -9.64%
36 | Cc1ccc(NC(=O)C(C)Sc2nnc(C3CC3)n2C2CC2)cc1S(=O)(=O)N1CCOCC1 (stereo unspecified) | 13%
37 | CCCCN1C[C@H](c2ccc(Br)cc2)[C@@H](CC(=O)Nc2ccc(Br)cc2)C1=O | -20.7%
38 | CCCn1c(C)cc(C(=O)COC(=O)c2c(C)nn(-c3ccccc3)c2C)c1C | 17.1%
39 | COc1ccc(C(=O)NC2CC(C)(C)Cc3c2cnn3-c2ccccc2)c(OC)c1 (stereo unspecified) | -23.7%
40 | O=C(C1CCN(S(=O)(=O)c2ccc(Br)s2)CC1)N1CCN(c2ccccc2)CC1 | -1.63%
41 | Cn1c(=O)oc2cc(S(=O)(=O)N3CCC(C(=O)Nc4ccc(OC(F)(F)F)cc4)CC3)ccc21 | -16.6%
42 | Cc1csc(NC(=O)CSc2ccc(-c3ccc(F)cc3)nn2)n1 | 11.9%
43 | Cc1cc(C)c(S(=O)(=O)NCC2CCC(C(=O)NCc3ccc4c(c3)OCO4)CC2)c(C)c1 (stereo unspecified) | -8.75%
44 | CN(O)C(=S)c1ccccc1 | 98.8% (active)
45 | COC(=O)c1ccccc1NC(=O)C1CCN(S(=O)(=O)c2cc(OC)ccc2OC)CC1 | -0.68%
46 | NC(=O)COC(=O)c1ccc2c(c1)C(=O)N(Cc1ccco1)C2=O | -5.79%

Row | Structure (SMILES) | inhibition of corepressor binding
47 | CCCCC[C@@H]1C=C(C(=O)OCC)[C@H](c2ccccc2)N1S(=O)(=O)c1ccc(C)cc1 | 16.2%
48 | CCN(CC)C(=O)C1=C(C)N(Cc2ccc(C(C)(C)C)cc2)C(=O)C(CC(=O)NCc2cccc3ccccc23)C1 (stereo unspecified) | 20.9%
49 | N#Cc1ccc(COC(=O)Cn2nnc(-c3ccccc3)n2)cc1 | 19.6%
50 | CCCCCCCCCCCCC(NC(C)=O)(C(=O)OCC)C(=O)OCC | 34.1%
51 | CCC1CCCCN1C(=O)CSc1nc(C)cc(C)n1 (stereo unspecified) | 7.45%
52 | Cc1nc2c(-c3ccccc3)c(C)[nH]n2c(=O)c1Cl | 9.97%
53 | COc1ccc(NC(=O)C2=NNC(=O)CC2)cc1S(=O)(=O)N1CCCCC1 | -7.29%
54 | O=C1C=C(c2cc(C(F)(F)F)cc(C(F)(F)F)c2)C[C@@H](c2ccc3c(c2)OCO3)C1 | -2.34%
55 | CCOCCCNC(=O)C(=O)NCCCOCC | 8.99%
56 | Cc1nc([N+](=O)[O-])c(NCCCO)n1Cc1ccccc1 | -10.6%
57 | C=CCn1c(SCC(=O)c2ccc(Br)cc2)nnc1C(C)NC(=O)Cc1ccc(OC)cc1 (stereo unspecified) | 22.7%
58 | CC1CCN(CCCn2c(SCC(=O)NC3CCCC3)nc3ccccc3c2=O)CC1 | -14.7%
59 | C/C(=N\NC(=S)NCc1ccccc1)c1ccc(Cl)cc1 | 73.8% (active)
60 | CCCc1cc(=O)[nH]c(SCC(=O)c2c(N)n(CC(C)C)c(=O)n(C)c2=O)n1 | 5.16%
61 | CCC(=O)c1ccc(OCC(O)Cn2nc(C)c(C(C)=O)c2C)cc1 (stereo unspecified) | -7.85%
62 | CC1=C(C(=O)Nc2ccccc2)C(c2cccs2)C(C#N)=C(SCC#N)N1 (stereo unspecified) | -12.8%
63 | Cc1ccc(NC(=O)c2sccc2C)cc1[N+](=O)[O-] | -86.2%
64 | CCC(C)N1C(=O)S/C(=C/c2ccc(Sc3nc4ccccc4[nH]3)o2)C1=O (stereo unspecified) | 78.5% (active)
65 | COc1ccccc1Oc1ccc(S(=O)(=O)Nc2cccnc2)cc1 | 96.3% (active)
66 | O=C(CC(NCCN1CCOCC1)C(=O)O)Nc1cccc(Cl)c1 (stereo unspecified) | 5.57%
67 | COc1cc(CC(=O)Nc2nc(-c3ccc(F)c(F)c3)cs2)cc(OC)c1OC | 103% (active)
68 | c1ccc(-c2nccc(-c3ccc(-n4cnc5ccccc54)cc3)n2)nc1 | 34.3%
69 | CCCOc1ccc(Cc2c(Cl)nc(SC)nc2NC)cc1 | 92.3% (active)

Row | Structure (SMILES) | inhibition of corepressor binding
70 | CC(C)n1c(-c2ccncc2)n[nH]c1=S | -6.98%
71 | CC(C)(CNC(=O)c1ccc(Cl)c(S(=O)(=O)N2CCc3ccccc3C2)c1)N1CCOCC1 | -7.92%
72 | CCOc1ccccc1N1CCN(C(=O)c2ccc3[nH]c(C)c(C)c3c2)CC1 | -57.3%
73 | CCCCn1nnnc1C(c1ccccc1)N1CCN(c2ccccc2OC)CC1 (stereo unspecified) | -15.1%
74 | C[C@H](CO)N1C[C@H](C)[C@H](CN(C)CC2CC2)Oc2ccc(NC(=O)CCN3CCOCC3)cc2C1=O | -4.02%
75 | COc1ccc(CCNC(=O)COC(=O)Cc2cc(OC)c(OC)c(OC)c2)cc1 | 0.01%
76 | O=C(C1CCC1)N1CCc2cc(S(=O)(=O)NCc3cccnc3)ccc21 | 10%
77 | O=C(Cc1ccc(S(=O)(=O)N2CCOCC2)s1)N1CCN(c2ccc(C(F)(F)F)cc2[N+](=O)[O-])CC1 | 27.1%
78 | CC(=O)N1CCCc2cc(S(=O)(=O)N3CCCC(C(=O)N4CCN(c5cccc(Cl)c5)CC4)C3)ccc21 (stereo unspecified) | 97.5% (active)
79 | C/C(=N/NC(=S)Nc1ccccc1)c1ccc2c(c1)OCO2 | -32%
80 | COCC(=O)N1CCc2ccc(NC(=O)c3ccccc3Cl)cc2C1 | -6.67%
81 | COc1ccc(OCCNS(=O)(=O)Cc2ccccc2)cc1 | -15.6%
82 | O=C(Nc1nnc(-c2ccccc2)o1)c1cc(-c2cccs2)nc2ccccc12 | 88.7% (active)
83 | CCNC(=O)c1c(O)c2cccc3c2n(c1=O)CC3 | -12.8%
84 | Cc1nc2c(OCc3cccc(Cl)c3)cccn2c1N(C)CC1CC1 | 79.4% (active)
85 | Cc1ccc(S(=O)(=O)N2CCCC(C(=O)N3CCN(C)CC3)C2)cc1 (stereo unspecified) | -11.8%
86 | COC(=O)c1sccc1NC(=O)CSc1ccccc1NS(=O)(=O)c1cc(Cl)ccc1Cl | 89.8% (active)
87 | OC[C@@H]1CN(Cc2ccc(F)cc2)C[C@H](n2cnc3c(NC4CCCC4)ncnc32)O1 | -45.5%
88 | O=C(/C=C/c1ccc([N+](=O)[O-])o1)NNC(=O)c1ccc(F)cc1 | 101% (active)
89 | O=S(=O)(Nc1ccc(Oc2ncccn2)c(Cl)c1)c1ccc(F)cc1 | -0.77%
90 | Cc1c(NC(=S)NCc2ccc(F)cc2)cccc1[N+](=O)[O-] | -17.5%
91 | COc1ccc(F)cc1S(=O)(=O)N1CCCCC1 | 4.16%
